zVAD death inh: L929 zVAD cell death inhibition | L929 zVAD necroptosis rescue, ATP luminescence, 24 h; with zVAD 60 µM | viability rescue, % at 10 µM | 220,000 tested, 0.38% active | AID 1377;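 active means activation, scaled between plate controls, above about 75%, limit read from the data; inactive means activation under that limit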;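 further: 0% = zVAD with DMSO and 100% = DMSO alone without zVAD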
EBV gp42 block: inhibitors of Epstein-Barr virus glycoprotein 42. Q1HVG2. Fluorescence polarization binding assay, mP read-out. inhibition, % (tested at 21.74 µM). 220,000 tested, 0.42% active. AID 1085; in the data active means inhibition above about 50%
TNF death inh: TNF-alpha cell death inhibition in Jurkat FADD-/- cells | Jurkat FADD-/- TNF necroptosis rescue, ATP luminescence, 24 h; 0 = TNF only, 100 = no-TNF cells | activation (protection from cell death), % at 10 µM | 220,000 tested, 0.068% active | AID 463075;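 active means activation, meaning protection from cell death, of at least 50% relative to plate controls; inactive means activation below 50%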;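 further: necroptosis triggered by 40 ng/mL TNF-alpha added together with compound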
eIF4E 4G PPI: eIF4E/eIF4G interaction inhibition in translation initiation. P63073+Q04637. 220,000 tested, 0.37% active. AID 782. inhibition, % at 21.7 µM. TR-FRET eIF4E-eIF4GI(517-606) binding, 2 h;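 active means inhibition above about 30%, limit read from the data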;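 further: 0% = full FRET control wells and 100% = background wells lacking eIF4GI fragment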
Starred values were filed as active, the others as inactive; x = no result given; + = active, no number; [ ] = dose if it differs, or a comment. The list is not random: actives were taken first. Their share in the collection is about 1.2%.

SMILES	zVAD death inh	EBV gp42 block	TNF death inh	eIF4E 4G PPI
COC(C(=O)Nc1ccc(F)cc1)c1ccccc1 (stereo unspecified)	x	-6.2	97.7*	-4.2
CCN(c1ccc(N=Cc2c(O)n(Cc3ccc(OC)cc3)c(=O)c3ccccc23)cc1)C(C)C	3.2	+	4.3	3.6
CCOc1cc(/C=N/NC(=O)C(N)=O)cc(Br)c1O	0.5	7.3	0.0	-6.8
CCNc1nc(NC(C)C)nc(Oc2ccc(=O)n(C)n2)n1	1.1	-0.2	-3.9	64.9*
NS(=O)(=O)c1ccc(NC(=O)C2C3C=CC(C3)C2C(=O)O)cc1 (stereo unspecified)	4.0	-17.4	0.6	0.2
COc1cccc(C2C3=C(N=c4s/c(=C\c5ccc(OCC(=O)O)cc5)c(=O)n42)c2ccccc2CC3)c1 (stereo unspecified)	-0.4	-1.3	-1.0	39.9*
O=C(Nc1ccc(-n2cnnn2)cc1)C1CCC1	0.1	88.7*	-0.3	x
Nc1ccc(Nc2ccccc2N)cc1	8.6	-9.8	-17.0	7.5
O=C(Nc1ccc(F)cc1)C1CCCCC1	0.0	-5.3	0.7	-2.2
Clc1ccc(C2=CC(c3ccco3)n3ncnc3N2)cc1 (stereo unspecified)	-0.1	80.5*	-2.2	8.8
Nc1c(O)ccc2c1C(=O)c1ccccc1C2=O	1.4	145.7*	-5.6	-5.7
CC(=O)Nc1cccc(C2=CC(c3ccco3)n3ncnc3N2)c1 (stereo unspecified)	5.5	130.1*	-1.7	0.6
COc1cccc(/C(O)=C/c2nc3ccc(C(=O)NCCc4ccc(Cl)cc4)cc3[nH]c2=O)c1	10.6	106.9*	2.5	-3.7
CN(C)c1ccc(/C=N/NC(=O)c2cnc3ccccc3c2)cc1	0.0	76.0*	-2.6	-8.7
C=CCn1c(SCC(=O)NCCOC)nnc1-c1cc2c(s1)CCC(CC)C2 (stereo unspecified)	-0.4	4.6	2.2	0.2
Cc1ccc(C23CC4CC(CC(CN)(C4)C2)C3)cc1	48.7	4.9	8.0	86.2*
O=c1cc(-c2ccc(O)c(-c3c(O)cc(O)c4c(=O)cc(-c5ccc(O)cc5)oc34)c2)oc2cc(O)cc(O)c12	6.5	7.1	1.7	12.1
CC1=CC(=C(C#N)c2nc3ccccc3s2)C=C(C)N1CC1CCCO1 (stereo unspecified)	4.6	155.2*	-0.3	0.9
COc1cc(N=c2ssnc2Cl)cc(OC)c1	0.4	-17.2	-4.0	63.1*
Cc1cc(C)n2c(SC/C(O)=C(\C#N)c3nc4ccccc4[nH]3)nnc2n1	0.2	66.8*	0.8	9.3
COc1ccc(Cl)cc1NC(=O)C(OC)c1ccccc1 (stereo unspecified)	-0.2	2.8	1.4	2.0
CC(=O)Nc1ccc(N=Cc2c(O)c(C(=O)Nc3ccccc3)cc3ccccc23)cc1	13.6	135.9*	-14.9	30.0*
CCC(=O)n1nc(-c2cccnc2)nc1NCc1ccc(F)cc1	71.9	-13.6	2.3	-0.1
CC(=O)c1cnc2cc(-c3ccc(C)cc3)nn2c1C	0.9	-8.1	-2.1	7.1
S=c1[nH]nc(-c2ccncc2)n1/N=C/C=C/c1ccccc1	0.7	-3.7	2.3	4.2
SMILES	zVAD death inh	EBV gp42 block	TNF death inh	eIF4E 4G PPI
O=C(CSc1ncn(-c2ccccc2)n1)Nc1nncs1	0.9	-18.6	0.2	4.6
COc1ccc(-c2csc(N)n2)cc1F	0.2	2.5	-1.1	-0.8
C=CCN1C(=O)CSC1=Nc1cccc(O)c1	-0.6	-7.2	-1.9	30.4*
Cc1ccc(N=Nc2c(N)[nH]n3c(=O)cc(-c4ccccc4)nc23)cc1	-0.3	62.9*	-5.1	-28.4
COc1ccc(C2=NN(C(=O)CCCC(=O)O)C(c3cn(-c4ccccc4)nc3-c3ccccc3)C2)cc1 (stereo unspecified)	-0.4	19.9	1.8	-4.6
O=C(Nc1cc(C(F)(F)F)ccc1N1CCOCC1)C1Cc2ccccc2CN1C(=O)c1ccco1 (stereo unspecified)	-0.3	8.8	-6.5	4.7
Cc1ccc(S(=O)(=O)NNC(=O)c2ccoc2C)cc1	0.5	-16.9	0.1	3.0
CC(=O)Nc1c(-c2ccccc2)nc2ncccn12	0.4	-23.9	0.1	32.9*
O=C1OCC2OC(O)C(O)C(O)C2OC(=O)c2cc(O)c(O)c(O)c2-c2c(O)c(O)c3oc(=O)c4c(c(O)c(O)c5oc(=O)c2c3c54)-c2c1cc(O)c(O)c2O (stereo unspecified)	0.6	22.1	-0.4	34.4*
CCCCCc1nc2sc3c(c2c(=O)n1NC(=O)c1ccc([N+](=O)[O-])cc1)CC(C)(C)OC3	0.3	-5.3	2.9	1.2
COc1ccc2cc(-c3[nH]ncc3CN3CCCN(c4ccccc4)CC3)ccc2c1	1.4	-5.4	5.3	0.1
C=C1C(=O)[C@@]23[C@H](O)C[C@@H]4C(C)(C)CC[C@H](O)[C@]4(C)[C@@H]2C[C@H](O)[C@@H]1[C@H]3O	1.4	-7.0	-23.3	-9.8
O=C1c2ccccc2C(O)(c2ccccc2)N1c1ccncc1 (stereo unspecified)	-0.1	-4.7	-15.8	-7.7
Cc1cccc(C)c1OCC(O)CN1CCC(CN2C(=O)c3cccc4cccc(c34)C2=O)CC1 (stereo unspecified)	1.2	1.3	-14.8	-2.6
Cc1ccccc1-n1c(=O)c2ccccc2n2cnnc12	-0.1	10.1	-2.4	6.6
OCCNc1c2ccccc2nc2ccccc12	69.2	-3.5	-11.9	-0.5
CCOC(=O)N1CCC(Nc2nc3ccccc3nc2NS(=O)(=O)c2ccc(Cl)cc2)CC1	0.0	53.5*	-0.4	5.1
O=c1[nH]c2cc3c(cc2cc1CN(Cc1nnnn1CC1CCCO1)C1CCCCC1)OCO3 (stereo unspecified)	-0.4	57.4*	-4.6	6.8
CCOc1cc(Br)c(Br)c(C=Nc2ccc(NC(C)=O)cc2)c1O	2.0	131.2*	-0.9	3.9
N#Cc1cccc(N=c2ssnc2Cl)c1	-0.6	-24.1	-0.4	54.3*
CC(=O)NS(=O)(=O)c1ccc(NS(=O)(=O)c2ccccc2[N+](=O)[O-])cc1	0.0	-5.4	0.5	-8.3
Cc1ccc(-n2c(C)cc(/C=N/Nc3ccc([N+](=O)[O-])cn3)c2C)cc1	0.2	-54.6	-2.6	34.7*[fluorescence artefact?]
Cc1ccccc1-n1sc2cc(F)ccc2c1=O	-0.4	-25.2	-6.9	51.8*
COc1ccc(NC(C)C(=O)Nc2ccc(C#N)cc2)cc1Cl (stereo unspecified)	-0.6	1.2	5.5	31.5*
Cc1ccn(C(=O)c2ccc(NC(=O)C3CCCCC3)cc2)n1	0.2	181.5*	0.3	2.9
SMILES	zVAD death inh	EBV gp42 block	TNF death inh	eIF4E 4G PPI
CCOc1ccc(NC(=O)/C(C#N)=C/c2ccc(N3CCCC3)c(C)c2)cc1	0.8	94.0*	2.1	2.0
O=c1[nH]ncc(N2CCCC2)c1Cl	-0.5	-8.9	0.3	80.5*
N#CCCN(Cc1ccccc1)C(=O)c1cccs1	-0.9	-2.6	-1.2	6.9
COc1ccc(N2CCN(C(=O)CCc3ccc(S(=O)(=O)NC(C)(C)C)cc3)CC2)cc1	-0.8	-2.0	3.7	-5.7
Cc1sc(NC(=O)c2cccs2)nc1-c1ccccc1	3.2	-1.0	7.7	4.9
C/C(CCc1ccccc1)=N/NC(=O)C(=O)NC(C)c1ccccc1 (stereo unspecified)	6.2	-16.0	0.9	1.1
CC(=O)Nc1ccc(C(=O)OCc2ccc(Cl)cc2)cc1	0.0	-14.3	-2.2	0.2
